# Measurements: PubChem BioAssay (NCATS)
# Inconclusive results are not listed. Activity calls are given as the source filed them. Calls come from the whole dose curve; as a rule, active = well fitted activation curve with a large enough effect; inconclusive = small, poorly fitted or top-dose-only effect, or effect the other way; inactive = flat fitted curve, though single readings scatter.
# Assay: Cellular Toxicity (caspase-3) NIH 3T3 (AID 666);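 note: caspase signal read after 16 h compound exposure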
# Conditions: NIH 3T3 caspase-3 activation, apoptosis/toxicity, 0% DMSO, 100% is 100 µM tamoxifen; series mostly up to 92.2 µM
# Text: NIH Chemical Genomics Center [NCGC]
# NIH Molecular Libraries Screening Centers Network [MLSCN]
# National Institutes of Environmental Health Sciences [NIEHS]
# National Toxicology Program [NTP]
# We have developed a 1536-well cell-based assay for quantitative high throughput screening (qHTS) against a number of cell lines to determine in vitro caspase 3/7 of small molecules. This particular assay uses the NIH 3T3 cell line which is derived from mouse fibroblasts.
# NCGC Assay Protocol Summary:
# The Caspase-Glo 3/7 assay (Promega) is a homogeneous method to measure caspase-3 and caspase-7 activities in cultured cells. The quantitation of caspase 3/7 activity is based on the cleavage of a peptide-aminoluciferin substrate. After caspase cleaves the substrate the free aminoluciferin is liberated and serves as the substrate of luciferase, which generates the light. The luminescent signal is proportional to amount of caspase 3/7 activity present.
# Using the Caspase-Glo 3/7 assay, the amount of caspase 3/7 activity was measured in the NIH 3T3 cell line with complete culture medium following compound treatment for 16 hours. The assay was performed in opaque white 1536-well plates. In the screen, tamoxifen and doxorubicin were used as positive controls. Library compounds were measured for their ability to cause the activation of caspase 3/7 in the cell line, as reflected by an increase in luminescence signal, in a concentration-dependent manner. Data were normalized to the controls for basal activity (DMSO only) and 100% stimulation (100 uM tamoxifen). AC50 values were determined from concentration-response data modeled with the standard Hill equation.
# qHTS protocol for caspase 3/7 assay in NIH 3T3 cells
# [Step] [Parameter] [Value] [Description]
# 1. Reagent; 5 uL; 1000 NIH 3T3 cells/well
# 2. Time; 5 hr; 37 °C incubation
# 4. Controls; 23 nL; Tamoxifen 0.23 uM to 100 uM & Doxorubicin 7.0 pM to 100 uM
# 5. Time; 16 hr; 37 °C incubation
# 6. Reagent; 5 uL; Caspase-Glo 3/7 reagent
# 7. Time; 20 min; Room Temperature
# 8. Detection; Luminescence; Viewlux plate reader
# Keywords: caspase 3/7, apoptosis, NIH 3T3 cell line, luminescence, NTPHTS, NTPHTS_NCGC, NIEHS, EPA, DSSTox, MLSMR, MLSCN, NIH Roadmap, qHTS, NCGC
row,SMILES,outcome
1,COc1ccc2c(c1)c(CC(=O)O)c(C)n2C(=O)c1ccc(Cl)cc1,inactive
2,CC(C)NCC(O)c1ccc(O)c(O)c1 (stereo unspecified),inactive
3,Clc1ccc(C(c2ccccc2Cl)C(Cl)Cl)cc1 (stereo unspecified),inactive
4,NS(=O)(=O)c1cc2c(cc1Cl)NCNS2(=O)=O,inactive
5,COc1ccc(CCN(C)CCCC(C#N)(c2ccc(OC)c(OC)c2)C(C)C)cc1OC (stereo unspecified),inactive
6,Nc1c2c(nc3ccccc13)CCCC2,inactive
7,COc1cc2c(c(OC)c1OC)-c1ccc(OC)c(=O)cc1[C@@H](NC(C)=O)CC2,inactive
8,NCCS(=O)(=O)O,inactive
9,COc1ccc2[nH]cc(CCNC(C)=O)c2c1,inactive
10,Cc1ccc(-c2cc(C(F)(F)F)nn2-c2ccc(S(N)(=O)=O)cc2)cc1,inactive
11,CC(C)C(=O)Nc1ccc([N+](=O)[O-])c(C(F)(F)F)c1,inactive
12,Cn1c(=O)c2c(ncn2C)n(C)c1=O,inactive
13,Cc1cn([C@H]2C[C@H](N=[N+]=[N-])[C@@H](CO)O2)c(=O)[nH]c1=O,inactive
14,O=c1[nH]cc(F)c(=O)[nH]1,inactive
15,CCC1(c2ccccc2)C(=O)NCNC1=O,inactive
16,Nc1ccn([C@H]2CC[C@@H](CO)O2)c(=O)n1,inactive
17,Cc1cn([C@H]2C=C[C@@H](CO)O2)c(=O)[nH]c1=O,inactive
18,Cn1c(=O)c2[nH]cnc2n(C)c1=O,inactive
19,CC(COc1ccccc1)N(CCCl)Cc1ccccc1 (stereo unspecified),inactive
20,O=c1c(-c2ccc(O)cc2)coc2cc(O)cc(O)c12,inactive
21,N[C@@H](Cc1c[nH]c2ccc(O)cc12)C(=O)O,inactive
